{"source": "PubChem BioAssay AID1463", "about": "(National Center for Advancing Translational Sciences (NCATS), 2008)", "note": "Out of some 280,000 compounds screened, about 2,600 (0.93%) were called active. About 8% were inconclusive and are not listed. The sample holds actives, similar compounds and a random draw of the others, so the mix is not that of the screen. The call rests on the fitted dose curve; in most records, active means well fitted curve in the direction sought with a large enough effect; inconclusive means small, poorly fitted or top-dose-only effect; inactive means flat fitted curve, though single readings scatter. On the % scale 0 is the no-effect control and ±100 the full control effect; potency means the concentration at half of the fitted maximal effect; tags describe the fitted curve by direction and shape or compound fluorescence and quenching.", "data": [{"experiment": "Counterscreen qHTS for Inhibitors of Tau Fibril Formation, Fluorescence Polarization; further: nearly all actives have a fitted effect of over 55% in size", "details": "tau K18 P301L Alexa594 fluorescence, heparin fibrillization; series mostly up to 57.7 µM; activity change, negative = decrease: at the top concentration", "how_it_was_run": "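Human tau K18 P301L (15 uM unlabeled, 0.24 uM Alexa 594-labeled) in 100 mM sodium acetate pH 7 with 20 uM heparin, 6 hr at 37 C. ThT 30 uM added, 1 hr ambient; Alexa 594 FP and total fluorescence read at 555/632 nm.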", "values": [{"smiles": "COc1cc(/C=N/NC(=O)CCc2n[nH]c(=O)[nH]c2=O)ccc1O", "activity change, negative = decrease": "4.76% (inactive)"}, {"smiles": "Fc1ccc(CN2CCc3nc(Nc4ccccc4)ncc3C2)cc1F", "activity change, negative = decrease": "-25.3% (inactive)"}, {"smiles": "CC(=O)COc1ccc2c(-c3ccccc3)cc(=O)oc2c1", "activity change, negative = decrease": "-1.82% (inactive)"}, {"smiles": "Cc1cc(NC(=O)c2cccc(Cl)c2)ccc1-c1cc2ccccc2oc1=O", "activity change, negative = decrease": "-26.8% (inactive)"}, {"smiles": "COc1ccc(OC)c(NC(=O)CN2CCCN(Cc3cc(C)ccc3C)S2(=O)=O)c1", "activity change, negative = decrease": "-18.6% (inactive)"}, {"smiles": "COc1ccc(CCNC(=O)c2c3c(nc4ccccc24)C(=O)N(C2CCCCC2)C3)cc1OC", "activity change, negative = decrease": "2.98% (inactive)"}, {"smiles": "CSC(=S)N/N=C/c1c[nH]c2ccccc12", "Potency": "12.6 µM [quencher] (active)"}, {"smiles": "COc1cc(NC(=O)c2cncc(-c3ccc(C#N)cc3)c2)cc(C(=O)Nc2cccc(C(F)(F)F)c2)c1", "activity change, negative = decrease": "-13% (inactive)"}, {"smiles": "CC(=O)Nc1ccc(Nc2c3ccccc3nc3ccccc23)cc1", "activity change, negative = decrease": "-25.2% (inactive)"}, {"smiles": "CCOC(=O)C1CCN(C(=O)Nc2cccc(OC)c2)CC1", "activity change, negative = decrease": "-1.62% (inactive)"}, {"smiles": "COc1ccc(/C=N\\NC(=O)c2sc(N)nc2C)cc1OC", "activity change, negative = decrease": "-14.1% (inactive)"}, {"smiles": "CCCN1CN=C(NS(=O)(=O)c2ccc(NC(C)=O)cc2)NC1", "activity change, negative = decrease": "-7.06% (inactive)"}, {"smiles": "CCC(=O)Nc1ccc2c(c1)nc(CCN1CCN(C)CC1)n2C", "activity change, negative = decrease": "6.79% (inactive)"}, {"smiles": "Oc1ccc(CNc2ccccc2O)cc1", "Potency": "17.8 µM [quencher] (active)"}, {"smiles": "CCOC(=O)c1ccc(CSc2nnc3cc(C)c4ccccc4n23)cc1", "activity change, negative = decrease": "-23.9% (inactive)"}, {"smiles": "Cc1cc(C)cc(NC(=S)NCc2ccc(F)cc2)c1", "activity change, negative = decrease": "-2.29% (inactive)"}, {"smiles": "CCOC(=O)C1=C(C)NC(SC)=NC1c1ccccc1", "note": "(centres undefined)", "activity change, negative = decrease": "5.93% (inactive)"}, {"smiles": "CC1CCN(CCC(=O)Nc2ccccc2)CC1", "activity change, negative = decrease": "-2.65% (inactive)"}, {"smiles": "O=C(O)c1cccc(S(=O)(=O)Nc2ccc(O)cc2Sc2nc3ccccc3s2)c1", "activity change, negative = decrease": "-11.3% (inactive)"}, {"smiles": "COc1ccc(-n2nnc(-c3nsc(NC(=O)c4ccc(C)c(C)c4)n3)c2C)cc1Cl", "activity change, negative = decrease": "-6.33% (inactive)"}, {"smiles": "CC(=O)NCCc1nc2cc(NC(=O)c3ccccc3)ccc2n1C", "activity change, negative = decrease": "-1.64% (inactive)"}, {"smiles": "O=C(Nc1nc(-c2ccc(-c3ccccc3)cc2)cs1)c1cnccn1", "activity change, negative = decrease": "-17.8% (inactive)"}, {"smiles": "COc1ccc(NC(=O)C(=O)NCC(=O)Nc2cccc(C(F)(F)F)c2)cc1", "activity change, negative = decrease": "6.59% (inactive)"}, {"smiles": "CC(C)S(=O)(=O)c1oc(-c2ccc(F)cc2)nc1S(=O)(=O)c1ccc(F)cc1", "activity change, negative = decrease": "-7.98% (inactive)"}, {"smiles": "Cc1nn(CC(=O)NCCc2ccccc2)c(=O)c2c1sc1ccccc12", "activity change, negative = decrease": "8.41% (inactive)"}, {"smiles": "O=C(CSc1nc(C2CC2)nc2ccccc12)Nc1ccc2c(c1)OCCO2", "activity change, negative = decrease": "-17% (inactive)"}, {"smiles": "COc1ccc2[nH]cc(CCNc3nc(-c4cccc(NS(C)(=O)=O)c4)nc4ccccc34)c2c1", "Potency": "28.2 µM [quencher] (active)"}, {"smiles": "COc1ccc(/C=N/N=C/c2c[nH]c(=O)c(C#N)c2Nc2ccccc2)cc1", "activity change, negative = decrease": "-20.6% (inactive)"}, {"smiles": "CCOC(=O)C1=C(C)NC(=O)NC1c1ccccc1", "note": "(centres undefined)", "activity change, negative = decrease": "-8.84% (inactive)"}, {"smiles": "CCNc1nc(NCC)nc(N/N=C/c2ccc(O)c(OC)c2)n1", "activity change, negative = decrease": "-22.5% (inactive)"}, {"smiles": "Cc1ccc(/C=C(\\C#N)C(=O)Nc2cc(C)ccc2C)cc1", "activity change, negative = decrease": "-9.9% (inactive)"}, {"smiles": "Cc1cccc(OCCSc2nc3ccccc3n2CC(=O)N2CCCCC2)c1C", "activity change, negative = decrease": "-7.58% (inactive)"}, {"smiles": "O=C(NC(=S)Nc1cccc2c(O)cccc12)c1cccc(Br)c1", "Potency": "11.2 µM [quencher] (active)"}, {"smiles": "CCOc1cc(C2C(C(=O)OC(C)C)=C(C)NC3=C2C(=O)CCC3)cc([N+](=O)[O-])c1O", "note": "(centres undefined)", "activity change, negative = decrease": "-9.75% (inactive)"}, {"smiles": "CCOc1ccccc1Oc1cn[nH]c1-c1ccc(OC)cc1O", "Potency": "12.6 µM [quencher] (active)"}, {"smiles": "Cc1cc(C)cc(NC(=O)CSc2nc3nccnc3c(=O)n2CCc2c[nH]c3ccccc23)c1", "activity change, negative = decrease": "1.4% (inactive)"}, {"smiles": "CN(c1ccccc1)c1nc(N)c([N+](=O)[O-])c(NCc2ccco2)n1", "activity change, negative = decrease": "-11.3% (inactive)"}, {"smiles": "Cc1ccc(NC(=O)Nc2sc3nc4n(c(=O)c3c2C)CCC(C)CC4)c(Cl)c1", "note": "(centres undefined)", "Potency": "7.08 µM [quencher] (active)"}, {"smiles": "CCOc1ccccc1C(=O)NC1(C(F)(F)F)NC(=O)N(CCc2ccc(OC)c(OC)c2)C1=O", "note": "(centres undefined)", "activity change, negative = decrease": "-25.1% (inactive)"}, {"smiles": "CCOC(=O)c1ccc(NC(=O)c2c(NCc3cccc(OC)c3)sc3c2CCC3)cc1", "activity change, negative = decrease": "-12.9% (inactive)"}, {"smiles": "CCN(C(=O)Cn1cnc2sc(C)c(S(=O)(=O)N3CCN(c4ncccn4)CC3)c2c1=O)c1ccccc1F", "activity change, negative = decrease": "-6.1% (inactive)"}, {"smiles": "COc1cccc(-c2nc(Nc3ccncc3)c3ccccc3n2)c1", "Potency": "10 µM [quencher] (active)"}, {"smiles": "COc1ccc2nc(Nc3nc(-c4ccncc4)cs3)sc2c1", "Potency": "17.8 µM [quencher] (active)"}, {"smiles": "Clc1ccc(Nc2nc(-c3cccs3)cs2)nc1", "Potency": "14.1 µM [quencher] (active)"}, {"smiles": "CCN1CCN(c2nc(Nc3cc(OC)ccc3OC)nc(Nc3cc(OC)ccc3OC)n2)CC1", "Potency": "28.2 µM [quencher] (active)"}, {"smiles": "Cc1oc(-c2ccccc2)nc1Cn1c(SCc2cccc(C(F)(F)F)c2)nc2cccnc21", "activity change, negative = decrease": "-22.8% (inactive)"}, {"smiles": "CCCN1CCN(CCCNC(=O)c2ccc3nc(Cc4ccccc4)oc3c2)CC1", "activity change, negative = decrease": "-2.06% (inactive)"}, {"smiles": "Cc1cccc(NC(=S)NCc2ccc3[nH]c4c(c3c2)CCCC4)c1", "Potency": "14.1 µM [quencher] (active)"}, {"smiles": "COc1ccc(-c2cc(-c3ccc(N)cc3)nc(N)c2C#N)cc1OC", "Potency": "28.2 µM [quencher] (active)"}, {"smiles": "Cc1cccc(C(=O)Nc2ccc(-c3nc4ncccc4o3)cc2C)c1", "activity change, negative = decrease": "-4.09% (inactive)"}, {"smiles": "O=C(Nc1ccc2nccnc2c1)c1ccco1", "activity change, negative = decrease": "1.38% (inactive)"}, {"smiles": "COc1ccc(NC(=O)c2ccco2)cc1NC(=O)COc1ccc(C)c(C)c1", "activity change, negative = decrease": "-16.3% (inactive)"}, {"smiles": "CCc1ccc(CN(Cc2ccco2)C(=O)COc2ccc(Cl)c(C)c2)cc1", "activity change, negative = decrease": "-6.86% (inactive)"}, {"smiles": "CCC1=Nc2cc(C(=O)NCCCOC(C)C)ccc2Sc2ccc(C)cc21", "activity change, negative = decrease": "3.29% (inactive)"}, {"smiles": "Cc1ccc(S(=O)(=O)Nc2nc3ccccc3s2)cc1[N+](=O)[O-]", "activity change, negative = decrease": "-10.2% (inactive)"}, {"smiles": "COc1ccc(C)cc1-n1c(-c2ccc(C)cc2)cc2c1CC(C)(C)CC2=O", "activity change, negative = decrease": "-12.5% (inactive)"}, {"smiles": "CSc1ccc(CCNC(=O)c2cc(C)nc3c2c(C)nn3-c2cccc(F)c2)cc1", "activity change, negative = decrease": "-10.8% (inactive)"}, {"smiles": "CC1(C)CC(=O)c2ccc(O)cc2O1", "activity change, negative = decrease": "3.8% (inactive)"}, {"smiles": "CC(=O)Nc1nc(C)c(-c2csc(Nc3ccc(S(N)(=O)=O)cc3)n2)s1", "activity change, negative = decrease": "-27.7% (inactive)"}, {"smiles": "O=c1oc2ccccc2cc1-c1csc(Nc2ccc(O)cc2)n1", "Potency": "14.1 µM [quencher] (active)"}, {"smiles": "CCCCCCC(=O)Nc1nc(C)c(-c2csc(Nc3cccc(OC)c3)n2)s1", "Potency": "8.91 µM [quencher] (active)"}, {"smiles": "CCn1c(CN2CCC(C)CC2)nc2cc(NC(=O)c3ccccc3[N+](=O)[O-])ccc21", "activity change, negative = decrease": "-0.8% (inactive)"}, {"smiles": "Cc1ccc(C(=O)Nc2ccc(C(=O)O)cc2)cc1S(=O)(=O)Nc1ccccc1", "activity change, negative = decrease": "-3.09% (inactive)"}, {"smiles": "Cc1cc2c(cc3c(SCc4cccc(Cl)c4)nnc(C)n32)o1", "activity change, negative = decrease": "-16.2% (inactive)"}]}]}
